# According to PubChem BioAssay (Tox21):
# Where “and” joins values, the source holds several entries; their conditions need not be identical. Equal entries are not always repeated. Records with an inconclusive call do not appear. Where a call stands in place of a potency, no number is given. Some structures have more than one record in an assay (separate samples or runs), and their calls can disagree. Calls of active or inactive are those of the source. Unless noted, calls follow the shape of the dose curve; as a rule, active = well fitted curve in the direction sought with a large enough effect in the repeat runs; inconclusive = weak or mixed curves; inactive = no such curve, though single readings can be large; an effect the other way counts as inactive or inconclusive.
# Assays:
# [1] = target: Progesterone receptor (Homo sapiens) (UniProt P06401); test: qHTS assay to identify small molecule agonists of the progesterone receptor (PR) signaling pathway (AID 1346784; calls by dose curve; also: nearly all actives have a fitted effect of over 30% in size)
# Sequence of Progesterone receptor (Homo sapiens) (P06401 whole entry, looked up): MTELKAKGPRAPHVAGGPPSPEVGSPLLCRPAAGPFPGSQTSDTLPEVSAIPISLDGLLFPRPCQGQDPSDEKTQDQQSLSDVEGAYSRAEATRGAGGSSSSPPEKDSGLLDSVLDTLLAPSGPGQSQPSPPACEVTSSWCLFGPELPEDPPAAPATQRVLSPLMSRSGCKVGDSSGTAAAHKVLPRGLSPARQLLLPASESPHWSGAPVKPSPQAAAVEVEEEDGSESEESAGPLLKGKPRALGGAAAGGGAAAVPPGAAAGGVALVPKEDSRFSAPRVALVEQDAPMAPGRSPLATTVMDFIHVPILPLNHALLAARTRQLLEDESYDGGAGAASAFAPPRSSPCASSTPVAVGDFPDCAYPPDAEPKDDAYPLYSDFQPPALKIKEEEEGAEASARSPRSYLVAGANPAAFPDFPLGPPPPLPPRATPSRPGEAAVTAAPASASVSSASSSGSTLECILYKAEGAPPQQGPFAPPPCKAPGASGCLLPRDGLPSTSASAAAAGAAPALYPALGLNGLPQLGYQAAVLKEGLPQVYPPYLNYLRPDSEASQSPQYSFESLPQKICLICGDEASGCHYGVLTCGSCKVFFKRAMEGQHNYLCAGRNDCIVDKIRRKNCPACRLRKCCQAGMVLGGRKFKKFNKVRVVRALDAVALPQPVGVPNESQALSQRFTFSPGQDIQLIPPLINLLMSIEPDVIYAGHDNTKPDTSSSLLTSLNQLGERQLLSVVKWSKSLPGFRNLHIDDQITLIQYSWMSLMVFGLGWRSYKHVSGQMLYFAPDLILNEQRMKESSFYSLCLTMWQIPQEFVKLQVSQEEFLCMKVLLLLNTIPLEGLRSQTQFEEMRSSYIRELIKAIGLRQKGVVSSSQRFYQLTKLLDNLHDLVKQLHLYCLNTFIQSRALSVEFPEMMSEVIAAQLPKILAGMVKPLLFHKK
# In short: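 Seed PR-UAS-bla HEK 293T cells (2% charcoal-stripped FBS), incubate 6 hr at 37C; add compounds in DMSO, 16 hr at 37C; add LiveBLAzer B/G substrate, 2 hr RT; read fluorescence intensity.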
# [2] = target: Progesterone receptor (Homo sapiens) (UniProt P06401); test: qHTS assay to identify small molecule antagonists of the progesterone receptor (PR) signaling pathway (AID 1346795; active = well fitted inhibition curve with a large enough effect in the signal ratio in the repeat runs, not every such curve was filed as active; the % refers to the signal ratio)
# In short: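 Screening used a GripTite HEK293T line with PR-responsive UAS-beta-lactamase. Cells were challenged with compound in the presence of 1 nM R5020 final for 16 hr at 37C; B/G FRET substrate, 2 hr room temperature, fluorescence.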
# [3] = qHTS assay to identify small molecule antagonists of the progesterone receptor (PR) signaling pathway - cell viability counter screen (AID 1346798); also: series mostly up to about 92 µM; nearly all actives have a fitted effect of over 50% in size
# In short: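 Measures cytotoxicity in parallel with the PR antagonist reporter read: HEK293T PR-UAS-bla cells get compound and R5020 for 16 hr, and remaining viable cells are quantified by CellTiter-Glo luminescence.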
# [4] = qHTS assay to identify small molecule antagonists of the TGF-beta/Smad signaling pathway - cell viability counter screen (AID 1346824); also: nearly all actives have a fitted effect of over 50% in size
# In short: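 SBE-bla HEK 293T cells, incubated overnight, then compound plus 0.25 ng/mL TGF-beta1 (stock added) for 5 hr at 37 C. Viability was read in the same wells by CellTiter-Glo luminescence after 30 min at room temperature.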
# [5] = qHTS assay to identify small molecule agonists of the TGF-beta/Smad signaling pathway - cell viability counter screen (AID 1346829); also: top concentration of the series differs between compounds; nearly all actives have a fitted effect of over 45% in size
# In short: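 In parallel with the Smad reporter read, viability of HEK 293T cells stably carrying SBE-bla is quantified by ATP luminescence following 5 hr compound treatment.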
# [6] = qHTS assay to identify small molecule agonists of the TGF-beta/Smad signaling pathway (AID 1346859; active = well fitted activation curve with a large enough effect in the signal ratio in the repeat runs, not every such curve was filed as active; the % refers to the signal ratio; also: series mostly up to about 77 µM)
# In short: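 Beta-lactamase reporter activity downstream of Smad binding elements was measured in stably transfected HEK 293T cells; compounds were incubated for 5 hr, substrate for 2 hr at room temperature.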
# [7] = target: Thyrotropin-releasing hormone receptor (Homo sapiens) (UniProt P34981); test: qHTS assay to identify small molecule antagonists of the thyrotropin-releasing hormone receptor (TRHR) signaling pathway (AID 1346877; active = well fitted inhibition curve with a large enough effect in the repeat runs, not every such curve was filed as active; also: series mostly up to about 51 µM)
# Sequence of Thyrotropin-releasing hormone receptor (Homo sapiens) (P34981 whole entry, looked up): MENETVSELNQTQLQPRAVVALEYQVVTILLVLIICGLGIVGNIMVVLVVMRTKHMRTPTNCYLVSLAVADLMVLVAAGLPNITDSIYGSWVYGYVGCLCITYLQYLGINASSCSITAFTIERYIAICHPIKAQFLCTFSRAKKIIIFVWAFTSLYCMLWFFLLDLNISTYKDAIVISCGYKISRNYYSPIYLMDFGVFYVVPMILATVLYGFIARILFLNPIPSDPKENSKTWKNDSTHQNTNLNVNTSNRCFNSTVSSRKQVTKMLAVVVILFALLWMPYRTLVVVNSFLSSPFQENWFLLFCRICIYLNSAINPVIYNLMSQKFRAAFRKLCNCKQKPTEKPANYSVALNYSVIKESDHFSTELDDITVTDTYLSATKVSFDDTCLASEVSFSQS
# In short: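 Antagonist mode: after a 5 min room-temperature compound exposure, cells were stimulated with 1 nM (final) TRH. Dye-loaded TRHR-HEK293 cells were used, and calcium-dependent fluorescence was followed for 3 min, with 15-point titrations run in triplicate.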
# [8] = target: Thyrotropin-releasing hormone receptor (Homo sapiens) (UniProt P34981); test: qHTS assay to identify small molecule agonists of the thyrotropin-releasing hormone receptor (TRHR) signaling pathway (AID 1346891; calls by dose curve;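 also: HEK293 cells expressing TRHR with calcium dye readout; series mostly up to about 58 µM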)
# In short: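 Overnight-plated (18 h, 37 °C, 5% CO2) TRHR-Hek293 cells; 2 h calcium dye at 37 °C; compound in DMSO; 3-min kinetic fluorescence read.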
# [9] = Human pregnane X receptor (PXR) small molecule agonists, qHTS cell viability counter screen (AID 1346977); also: nearly all actives have a fitted effect of over 50% in size
# In short: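 After a 5hr pre-incubation, PXR-Luc HepG2 cells received compounds plus positive control in DMSO and were kept 24hr at 37C. Cell viability was quantified by fluorescence from CellTiter-Fluor added for the final hour.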
# [10] = Caspase-3/7 induction in HepG2 cells by small molecules, qHTS assay (AID 1346978); also: nearly all actives have a fitted effect of over 15% in size
# In short: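 Wild-type HepG2 cells, 2,000/well, settled 5 hr at 37 C and 5% CO2, then compound-treated for 17 hr; caspase-3/7 activity read by luminescent Caspase-Glo 3/7 after 30 min at room temperature.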
# [11] = Caspase-3/7 induction in CHO-K1 cells by small molecules, qHTS cell viability counter screen (AID 1346979); also: nearly all actives have a fitted effect of over 35% in size
# In short: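 Multiplexed with Caspase-Glo 3/7 in CHO-K1 cells, this counter screen added CellTiter-Fluor after 16hr of compound exposure and recorded fluorescence 1hr later.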
# [12] = Caspase-3/7 induction in CHO-K1 cells by small molecules, qHTS assay (AID 1346980); also: nearly all actives have a fitted effect of over 15% in size
# In short: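 Wild-type CHO-K1 cells exposed to compounds for 17hr at 37 C, 5% CO2. Caspase-3/7 activity then measured by Caspase-Glo 3/7 luminescence after 30min at room temperature.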
# [13] = Caspase-3/7 induction in HepG2 cells by small molecules, qHTS cell viability counter screen (AID 1346981); also: series mostly up to about 92 µM; nearly all actives have a fitted effect of over 30% in size
# In short: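 CellTiter-Fluor fluorescence measured viability in the same wells used for Caspase-Glo 3/7. HepG2 (wild type) at 2,000 cells/well were pre-incubated 5 hr, dosed, and given reagent at 16 hr, with 1 hr further at 37C.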
# [14] = target: Nuclear receptor subfamily 1 group I member 2 (Homo sapiens) (UniProt O75469); test: Human pregnane X receptor (PXR) small molecule agonists, qHTS assay (AID 1346982); also: nearly all actives have a fitted effect of over 35% in size; also: potency is read from the fitted curve at half-maximal effect
# Sequence of Nuclear receptor subfamily 1 group I member 2 (Homo sapiens) (O75469 whole entry, looked up): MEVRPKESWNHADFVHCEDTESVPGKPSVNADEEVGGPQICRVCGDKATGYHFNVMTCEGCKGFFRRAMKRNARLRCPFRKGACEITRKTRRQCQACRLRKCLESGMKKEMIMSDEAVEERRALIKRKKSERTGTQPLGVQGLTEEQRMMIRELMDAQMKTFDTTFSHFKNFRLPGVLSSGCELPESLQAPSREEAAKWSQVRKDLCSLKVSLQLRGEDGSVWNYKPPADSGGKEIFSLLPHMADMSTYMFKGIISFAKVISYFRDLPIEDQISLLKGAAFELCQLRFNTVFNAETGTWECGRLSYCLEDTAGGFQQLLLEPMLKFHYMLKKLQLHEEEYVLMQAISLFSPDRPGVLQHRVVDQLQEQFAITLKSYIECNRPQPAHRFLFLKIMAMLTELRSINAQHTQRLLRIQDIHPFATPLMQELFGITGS
# In short: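 Agonist mode: luminescence from ONE-Glo after 24 h compound exposure at 37C in HepG2 cells carrying hPXR-responsive CYP3A4 luciferase, plated in charcoal-stripped serum medium 5 h beforehand.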
# [15] = target: Nuclear receptor subfamily 1 group I member 2 (Rattus norvegicus) (UniProt Q9R1A7); test: Rat pregnane X receptor (rPXR) activation by small molecules, qHTS assay (AID 1346983); details: rPXR luciferase reporter cells, One-Glo luminescence, 24 h; max activation: stronger effect = higher value; also: nearly all actives have a fitted effect of over 20% in size; also: potency is read from the fitted curve at half-maximal effect
# Sequence of Nuclear receptor subfamily 1 group I member 2 (Rattus norvegicus) (Q9R1A7 whole entry, looked up): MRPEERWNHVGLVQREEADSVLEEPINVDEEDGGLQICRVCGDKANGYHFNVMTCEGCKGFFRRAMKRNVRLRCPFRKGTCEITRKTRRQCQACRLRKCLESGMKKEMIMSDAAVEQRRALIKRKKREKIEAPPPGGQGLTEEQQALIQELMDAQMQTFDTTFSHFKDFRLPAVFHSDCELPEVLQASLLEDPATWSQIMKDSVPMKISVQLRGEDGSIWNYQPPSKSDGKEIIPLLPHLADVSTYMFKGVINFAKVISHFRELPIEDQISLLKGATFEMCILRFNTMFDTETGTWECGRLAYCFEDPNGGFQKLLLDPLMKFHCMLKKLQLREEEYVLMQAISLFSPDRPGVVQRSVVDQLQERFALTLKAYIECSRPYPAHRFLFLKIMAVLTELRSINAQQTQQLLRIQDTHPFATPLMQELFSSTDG
# In short: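 Cell-based rPXR activation assay: rPXR cells, 2,000 per well, rested 5hr at 37 C, then exposed to compounds in DMSO for 24 hr at 37 C. Luciferase activity read by One-Glo luminescence after 30 min at room temperature.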
# [16] = target: Nuclear receptor subfamily 1 group I member 2 (Homo sapiens) (UniProt O75469); test: CYP3A4 induction through human pregnane X receptor (PXR) by small molecules, qHTS assay (AID 1346984); also: nearly all actives have a fitted effect of over 40% in size
# In short: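 Read-out is luminescence after One-Glo addition, following a 3 hr, 37C incubation with Luciferin-IPA CYP3A4 substrate (3uM final). Before that, compounds were on DPX-2 cells (HepG2 co-transfected with PXR element plus CYP3A4-promoter luciferase) for 24 hr at 37C.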
# [17] = target: Nuclear receptor subfamily 1 group I member 2 (Homo sapiens) (UniProt O75469); test: Human pregnane X receptor (PXR) activation by small molecules, qHTS assay (AID 1346985); also: nearly all actives have a fitted effect of over 40% in size
# In short: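 DPX-2 cells (HepG2 co-transfected with a PXR response element and a CYP3A4-promoter luciferase construct) were seeded at 2,000 per well, rested 5 hr at 37C, then exposed to DMSO-dissolved compounds for 24 hr. Activation was read as luciferase luminescence.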
# [18] = target: Acetylcholinesterase (Homo sapiens) (UniProt P22303); test: Acetylcholinesterase (AChE) small molecule antagonists: colormetric cell-based qHTS assay (AID 1347395; calls by dose curve; also: nearly all actives have a fitted effect of over 30% in size; also: potency is read from the fitted curve at half-maximal effect)
# Sequence of Acetylcholinesterase (Homo sapiens) (P22303 whole entry, looked up): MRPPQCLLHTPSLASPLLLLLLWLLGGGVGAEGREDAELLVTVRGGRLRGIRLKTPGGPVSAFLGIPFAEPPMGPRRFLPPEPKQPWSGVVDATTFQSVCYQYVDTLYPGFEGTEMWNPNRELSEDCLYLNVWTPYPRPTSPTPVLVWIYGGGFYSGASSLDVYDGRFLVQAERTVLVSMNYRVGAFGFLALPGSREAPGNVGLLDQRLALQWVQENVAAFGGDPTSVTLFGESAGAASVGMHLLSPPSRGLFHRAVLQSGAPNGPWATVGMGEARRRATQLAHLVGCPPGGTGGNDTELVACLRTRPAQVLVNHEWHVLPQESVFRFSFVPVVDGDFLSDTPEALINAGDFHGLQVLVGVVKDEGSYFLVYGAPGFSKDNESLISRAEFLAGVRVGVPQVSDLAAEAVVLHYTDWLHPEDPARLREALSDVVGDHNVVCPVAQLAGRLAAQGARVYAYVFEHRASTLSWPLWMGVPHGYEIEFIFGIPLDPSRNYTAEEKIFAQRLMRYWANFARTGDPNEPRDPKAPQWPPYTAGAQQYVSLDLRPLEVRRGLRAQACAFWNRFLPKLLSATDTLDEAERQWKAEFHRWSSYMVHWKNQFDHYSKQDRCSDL
# In short: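 In this cell-based qHTS, attached SH-SY5Y cells were treated with test chemicals for 30 min, after which acetylthiocholine hydrolysis was followed by DTNB colour development over 90 min at 37 C.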
# [19] = qHTS assay to identify small molecule agonists of the estrogen receptor alpha (ER-alpha) signaling pathway in the presence of an antagonist - cell viability counter screen (AID 1259386); also: series mostly up to about 92 µM; nearly all actives have a fitted effect of over 30% in size
# In short: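 Compounds tested at 15 concentrations for 22 h at 37C alongside 10.0nM (final) ICI-182,780 antagonist, in VM7Luc4E2 cells grown in phenol red-free, charcoal-stripped medium. Viability read by CellTiter-Fluor fluorescence after 1 h reagent incubation.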
# [20] = qHTS assay to identify small molecule agonists of the progesterone receptor (PR) signaling pathway - cell viability counter screen (AID 1346799; calls by dose curve; also: nearly all actives have a fitted effect of over 45% in size)
# In short: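 Using the same plates as the PR reporter screen, HEK293T PR-UAS-bla cells received compounds for 16 hr at 37C and were then lysed with CellTiter-Glo; luminescence was read 30 min later at room temperature.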
compound,measurement,setting,value
O=[N+]([O-])c1cc([As](=O)(O)O)ccc1O,Potency,[1],inactive
same,Potency,[2],inactive
same,Potency,[3],inactive
same,Potency,[4],inactive
same,Potency,[5],inactive
same,outcome,[6],inactive
same,outcome,[7],inactive
same,outcome,[8],inactive
same,Potency,[9],inactive
same,outcome,[10],inactive
same,Potency,[11],inactive
same,outcome,[12],inactive
same,Potency,[13],inactive
same,Potency,[14],inactive
same,Potency,[15],12.6 µM (active)
same,Potency,[16],inactive
same,Potency,[17],inactive
same,Potency,[18],inactive
Cc1ccccc1N,Potency,[19],inactive
same,Potency,[1],inactive
same,Potency,[2],inactive
same,Potency,[3],inactive
same,Potency,[4],inactive
same,Potency,[5],inactive
same,outcome,[6],inactive
same,Potency,[9],inactive
same,outcome,[10],inactive
same,Potency,[11],inactive
same,outcome,[12],inactive
same,Potency,[13],inactive
same,Potency,[14],inactive and 54.5 µM (active)
Cc1cccc(C)c1N,Potency,[19],inactive
same,Potency,[1],inactive
same,Potency,[2],inactive
same,Potency,[3],inactive
same,Potency,[4],inactive
same,Potency,[5],inactive
same,outcome,[6],inactive
same,outcome,[7],inactive
same,outcome,[8],inactive
same,Potency,[9],inactive
same,outcome,[10],inactive
same,Potency,[11],inactive
same,outcome,[12],inactive
same,Potency,[13],inactive
same,Potency,[14],inactive
same,Potency,[18],inactive
O=C(O)C1C(C(=O)O)C2(Cl)C(Cl)=C(Cl)C1(Cl)C2(Cl)Cl (centres undefined),Potency,[19],inactive
same,Potency,[1],inactive
same,Potency,[2],inactive
same,Potency,[3],inactive
same,Potency,[4],inactive
same,Potency,[5],inactive
same,outcome,[6],inactive
same,Potency,[9],inactive
same,outcome,[10],inactive
same,Potency,[11],inactive
same,outcome,[12],inactive
same,Potency,[13],inactive
same,Potency,[14],inactive
same,Potency,[18],inactive
CCOP(=S)(OCC)Oc1ccc([N+](=O)[O-])cc1,Potency,[19],inactive
same,Potency,[1],inactive
same,Potency,[3],inactive
same,Potency,[4],inactive
same,Potency,[5],inactive
same,outcome,[6],inactive
same,outcome,[7],inactive
same,outcome,[8],inactive
same,Potency,[9],inactive
same,outcome,[10],inactive
same,Potency,[11],inactive
same,outcome,[12],inactive
same,Potency,[13],inactive
same,Potency,[14],49.2 µM (active)
same,Potency,[18],64.1 µM (active) and 13.8 µM (active)
Cc1cccc(C)c1NC(=O)CN1CCCC1=O,Potency,[19],inactive
same,Potency,[1],inactive
same,Potency,[2],inactive
same,Potency,[3],inactive
same,Potency,[4],inactive
same,Potency,[5],inactive
same,outcome,[6],inactive
same,outcome,[7],inactive
same,outcome,[8],inactive
same,Potency,[9],inactive
same,outcome,[10],inactive
same,Potency,[11],inactive
same,outcome,[12],inactive
same,Potency,[13],inactive
same,Potency,[14],inactive
same,Potency,[18],inactive
C=CCN=C=S,Potency,[19],inactive
same,Potency,[1],inactive
same,Potency,[2],inactive
same,outcome,[20],inactive
same,Potency,[4],inactive
same,Potency,[5],inactive
same,outcome,[6],inactive
same,Potency,[9],inactive
same,outcome,[10],inactive
same,Potency,[11],inactive
same,outcome,[12],inactive
same,Potency,[13],inactive
same,Potency,[14],55.7 µM (active) and inactive
same,max activation,[15],0.185% (inactive)
same,Potency,[16],inactive
same,Potency,[17],inactive
same,Potency,[18],inactive
